Results filed as inconclusive are left out. The source made the active and inactive calls. Unless noted, calls follow the shape of the full dose curve.
test system: not listed separately; assay: Stat Signaling Pathway (AID 446; active = well fitted curve in either direction with a large enough effect, not every such curve was filed as active;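 also: ME-180 cervical cancer cells given 40 pM IL-6 alongside compound; SIE-controlled beta-lactamase reporter measured as 460/530 nm FRET emission ratio; % is scaled to controls: 0 for no effect and ±100 for the full control effect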); conditions: ME-180 SIE beta-lactamase reporter, IL-6 stimulated, 5 h; at 7.69 µM (top of the series) unless noted
Procedure, shortened: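 ME-180 SIE-bla cells; overnight plating; cpd + IL-6 40 pM, 5 h, 37 C; LiveBLAzer 2.5 h RT; 460/530 nm emission ratio. Normalized to 300 pM IL-6 and 125 nM JAK inhibitor controls.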

Structure (SMILES) | activity, negative = inhibition
Cc1noc(C)c1C(=O)N1CCC2(CC1)CN(c1cccc(-c3ccccc3)c1)C2 | -11.6% (inactive)
CC(C)CN(CC#N)CC(C)C | 5.79% (inactive)
O=C(O)c1cccc(N=Nc2c(S(=O)(=O)O)ccc3c2C(=O)c2ccccc2C3=O)c1O | -9.02% (inactive)
c1ccc(CN2COc3c(ccc4c5c(ccc34)CN(Cc3ccccc3)CO5)C2)cc1 | 8.56% (inactive)
COc1ccc(C(=O)N2CCC[C@@]3(CCN(c4ccccc4)C3)C2)cc1 | -1.29% (inactive)
O=S(=O)(c1ccccc1)N1CCN(S(=O)(=O)c2ccccc2)c2ccccc21 | -7.57% (inactive)
CN1CCC[C@@H]1c1cccnc1.O=C(O)c1ccccc1O.O=C([OH2+])c1ccccc1O.O=C([OH2+])c1ccccc1O.O=C([OH2+])c1ccccc1O.[Cu] | 12.5% (inactive)
O=C1OC2(c3ccc(O)cc3Oc3cc(O)ccc32)c2c1c(-c1ccccc1)c(-c1ccccc1)c(-c1ccccc1)c2-c1ccccc1 | -17.7% (inactive)
COCCn1c(=O)c(-c2cc(F)cc(F)c2)nc2cnc(Oc3ccc(OC)cc3)nc21 | -2.08% (inactive)
CC(C)c1ccc2c(c1)CC[C@H]1[C@@](C)(CN)CCC[C@@]21C | 11.3% (inactive)
CN1CCC[C@@H]1c1cccnc1.O=C(O)c1ccccc1O.O=C([OH2+])c1ccccc1O.O=C([OH2+])c1ccccc1O.O=C([OH2+])c1ccccc1O.[Mn] | -11.4% (inactive)
O=C(O)CN(CCN(CC(=O)O)CC(=O)O)CC(=O)O.[Mn] | 8.71% (inactive)
CCc1ccc(CCC(=O)O)nc1 | -13.2% (inactive)
CN1CCC[C@@H]1c1cccnc1.O=C(O)c1ccccc1O.O=C([OH2+])c1ccccc1O.O=C([OH2+])c1ccccc1O.[Mn] | 17.5% (inactive)
COc1ccc(C(=O)N2CCC3(CC2)CCN(c2ccccn2)CC3)cc1 | -10.1% (inactive)
O=C(O)CN(CCN(CC(=O)O)CC(=O)O)CC(=O)O.[Cu] | 6.67% (inactive)
CN(C)CN1CSC(=S)N(CN(C)C)C1 | 0.0184% (inactive)
OCCSCc1cc(Cl)cc(Cl)c1O | 17.5% (inactive)

molecular target: Glucocorticoid receptor (Homo sapiens) (UniProt P04150); assay: GR-GFP Redistribution (AID 450;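 active = compounds whose dose series gives a full or clear partial fitted curve of increased nuclear translocation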; also: potency is read from the fitted curve at half-maximal effect); conditions: U2OS GR-GFP nuclear translocation, laser cytometry, 2 h
Sequence (P04150 whole entry, looked up, the tested form may be a part): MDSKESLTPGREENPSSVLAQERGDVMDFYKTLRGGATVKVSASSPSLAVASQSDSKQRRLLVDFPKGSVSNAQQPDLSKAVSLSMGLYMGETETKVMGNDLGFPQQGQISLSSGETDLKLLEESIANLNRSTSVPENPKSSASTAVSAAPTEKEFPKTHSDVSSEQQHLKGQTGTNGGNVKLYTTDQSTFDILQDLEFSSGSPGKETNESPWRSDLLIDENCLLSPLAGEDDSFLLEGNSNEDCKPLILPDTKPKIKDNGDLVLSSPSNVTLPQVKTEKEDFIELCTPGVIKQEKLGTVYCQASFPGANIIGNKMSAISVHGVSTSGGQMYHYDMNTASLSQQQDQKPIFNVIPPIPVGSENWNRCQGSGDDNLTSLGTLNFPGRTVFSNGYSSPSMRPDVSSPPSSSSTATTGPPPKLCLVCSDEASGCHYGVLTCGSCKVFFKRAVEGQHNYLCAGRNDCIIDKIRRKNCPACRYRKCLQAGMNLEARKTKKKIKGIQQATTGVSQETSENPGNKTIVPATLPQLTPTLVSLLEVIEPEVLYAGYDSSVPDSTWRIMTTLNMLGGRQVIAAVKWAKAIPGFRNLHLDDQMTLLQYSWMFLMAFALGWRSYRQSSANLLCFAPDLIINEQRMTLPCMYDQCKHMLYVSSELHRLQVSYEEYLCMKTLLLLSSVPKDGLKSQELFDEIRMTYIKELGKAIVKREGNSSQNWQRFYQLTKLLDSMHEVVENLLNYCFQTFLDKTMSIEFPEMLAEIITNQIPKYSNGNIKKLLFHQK

Structure (SMILES) | Potency
N[C@@H](CSC1(c2ccc(Cl)cc2)c2ccccc2-c2ccccc21)C(=O)O | > 46 µM (inactive)
OC[C@@H]1CCC[C@H](n2cnc3c(=S)nc[nH]c32)O1 | > 46 µM (inactive)
CC(=O)CSCc1ccccn1 | > 46 µM (inactive)
CC1(C)S[C@@H]2[C@H](C(=O)O)N=C(Cc3ccccc3)N2[C@H]1C(=O)O | > 46 µM (inactive)
O=C(O)c1cccc(N=Nc2c(S(=O)(=O)O)ccc3c2C(=O)c2ccccc2C3=O)c1O | > 46 µM (inactive)
O=[N+]([O-])c1ccc(CS(=O)Cc2ccccc2)cc1 (configuration not stated) | > 46 µM (inactive)
O=C(O)c1ccncc1.O=C(O)c1ccncc1.[Cl][Pt]([Cl])([Cl])[Cl] | > 46 µM (inactive)
CC(CCc1nc2ccccc2s1)(c1ccc(O)cc1)c1ccc(O)cc1 | > 46 µM (inactive)
O=C(O)CN1C(=O)O[C@@H](c2ccccc2)C1=O | > 46 µM (inactive)
Cc1nn(-c2ccc(S(=O)(=O)O)cc2)c(O)c1N=Nc1ccc(-c2ccc(N=Nc3ccc4c(S(=O)(=O)O)cc(S(=O)(=O)O)c(N)c4c3O)c(O)c2)cc1O.[Cu].[Cu] | > 46 µM (inactive)
CC(C)(CN)SCc1ccccc1 | > 46 µM (inactive)
COc1ccc(Oc2ncc3nc(-c4ccccc4)c(=O)n(CCC#N)c3n2)cc1 | > 9.22 µM (inactive)
Cn1c(N)nc2c(nc(OCc3ccccc3)n2[C@@H]2O[C@H](CO)[C@@H](O)[C@@H]2O)c1=O | > 46 µM (inactive)
O=C(O)c1oc(C(=O)O)c(C(=O)O)c1C(=O)O | > 46 µM (inactive)
OC(Cc1ccccc1)(Cc1ccccc1)c1ccccc1 | > 46 µM (inactive)
Cc1cc(C)nc(NC(=O)COc2ccc(Cl)cc2)c1 | > 46 µM (inactive)
CCN(CC)COC(=S)S | > 46 µM (inactive)
CCC(=O)[C@@H](c1ccccc1)c1ccccn1 | > 46 µM (inactive)
Cc1cc(OCC(=O)O)c(Cl)cc1Cl | > 46 µM (inactive)
NC(=O)NCCS[C@H]1CCCC[C@@H]1O | > 46 µM (inactive)
CCOC(=O)Cn1c(C(F)(F)F)nc2nc(Cl)c(Cl)nc21 | > 46 µM (inactive)
Cc1cc(Cl)ccc1OCC(=O)Oc1c(Cl)c(Cl)c(Cl)c(Cl)c1Cl | > 46 µM (inactive)

molecular target: Glucocorticoid receptor (Homo sapiens) (UniProt P04150); assay: GR-EFC Redistribution (AID 451); conditions: CHO-K1 GR-EFC translocation, beta-gal luminescence, 2 h; also: potency is read from the fitted curve at half-maximal effect
Procedure, shortened: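 CHO-K1 cells stably expressing nuclear-localized β-gal enzyme acceptor and GR fused C-terminally to the enzyme donor fragment; ligand-driven nuclear translocation restores β-gal by complementation. Compounds titrated up to 46 uM final, 2 h at 37 °C; luminescence read.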

Structure (SMILES) | Potency
N[C@@H](CSC1(c2ccc(Cl)cc2)c2ccccc2-c2ccccc21)C(=O)O | > 9.22 µM (inactive)
OC[C@@H]1CCC[C@H](n2cnc3c(=S)nc[nH]c32)O1 | > 9.22 µM (inactive)
Cc1noc(C)c1C(=O)N1CCC2(CC1)CN(c1cccc(-c3ccccc3)c1)C2 | > 46 µM (inactive)
CC(=O)CSCc1ccccn1 | > 9.22 µM (inactive)
CC(C)CN(CC#N)CC(C)C | > 9.22 µM (inactive)
CC1(C)S[C@@H]2[C@H](C(=O)O)N=C(Cc3ccccc3)N2[C@H]1C(=O)O | > 9.22 µM (inactive)
O=[N+]([O-])c1ccc(CS(=O)Cc2ccccc2)cc1 (configuration not stated) | > 9.22 µM (inactive)
O=C(O)c1ccncc1.O=C(O)c1ccncc1.[Cl][Pt]([Cl])([Cl])[Cl] | > 9.22 µM (inactive)
CC(CCc1nc2ccccc2s1)(c1ccc(O)cc1)c1ccc(O)cc1 | > 9.22 µM (inactive)
c1ccc(CN2COc3c(ccc4c5c(ccc34)CN(Cc3ccccc3)CO5)C2)cc1 | > 9.22 µM (inactive)
COc1ccc(C(=O)N2CCC[C@@]3(CCN(c4ccccc4)C3)C2)cc1 | > 46 µM (inactive)
O=C(O)CN1C(=O)O[C@@H](c2ccccc2)C1=O | > 9.22 µM (inactive)
O=S(=O)(c1ccccc1)N1CCN(S(=O)(=O)c2ccccc2)c2ccccc21 | > 9.22 µM (inactive)
Cc1nn(-c2ccc(S(=O)(=O)O)cc2)c(O)c1N=Nc1ccc(-c2ccc(N=Nc3ccc4c(S(=O)(=O)O)cc(S(=O)(=O)O)c(N)c4c3O)c(O)c2)cc1O.[Cu].[Cu] | > 9.22 µM (inactive)
O=C1OC2(c3ccc(O)cc3Oc3cc(O)ccc32)c2c1c(-c1ccccc1)c(-c1ccccc1)c(-c1ccccc1)c2-c1ccccc1 | > 9.22 µM (inactive)
CC(C)(CN)SCc1ccccc1 | > 9.22 µM (inactive)

Structure (SMILES) | Potency
COCCn1c(=O)c(-c2cc(F)cc(F)c2)nc2cnc(Oc3ccc(OC)cc3)nc21 | > 46 µM (inactive)
COc1ccc(Oc2ncc3nc(-c4ccccc4)c(=O)n(CCC#N)c3n2)cc1 | > 46 µM (inactive)
Cn1c(N)nc2c(nc(OCc3ccccc3)n2[C@@H]2O[C@H](CO)[C@@H](O)[C@@H]2O)c1=O | > 9.22 µM (inactive)
O=C(O)c1oc(C(=O)O)c(C(=O)O)c1C(=O)O | > 9.22 µM (inactive)
OC(Cc1ccccc1)(Cc1ccccc1)c1ccccc1 | > 9.22 µM (inactive)
Cc1cc(C)nc(NC(=O)COc2ccc(Cl)cc2)c1 | > 9.22 µM (inactive)
CCN(CC)COC(=S)S | > 9.22 µM (inactive)
CCc1ccc(CCC(=O)O)nc1 | > 9.22 µM (inactive)
COc1ccc(C(=O)N2CCC3(CC2)CCN(c2ccccn2)CC3)cc1 | > 46 µM (inactive)
CCC(=O)[C@@H](c1ccccc1)c1ccccn1 | > 9.22 µM (inactive)
Cc1cc(OCC(=O)O)c(Cl)cc1Cl | > 9.22 µM (inactive)
NC(=O)NCCS[C@H]1CCCC[C@@H]1O | > 9.22 µM (inactive)
CN(C)CN1CSC(=S)N(CN(C)C)C1 | > 9.22 µM (inactive)
CCOC(=O)Cn1c(C(F)(F)F)nc2nc(Cl)c(Cl)nc21 | > 9.22 µM (inactive)
Cc1cc(Cl)ccc1OCC(=O)Oc1c(Cl)c(Cl)c(Cl)c(Cl)c1Cl | > 9.22 µM (inactive)
OCCSCc1cc(Cl)cc(Cl)c1O | > 9.22 µM (inactive)

Reference: PubChem BioAssay (NCATS)
